An excerpt weighted towards active compounds, which were near 3.5% of everything screened.
Anthrax LF prot – Bacillus anthracis LF protease inhibitors, primary screen, biochemical, multiplex microsphere, MLPCN library. multiplex microsphere protease cleavage assay. inhibition, % at 10 µM. 360,000 tested, 0.12% active; further: plate controls were buffer without enzyme for full effect and enzyme alone for no effect
Target sequence (P15917 whole entry, looked up): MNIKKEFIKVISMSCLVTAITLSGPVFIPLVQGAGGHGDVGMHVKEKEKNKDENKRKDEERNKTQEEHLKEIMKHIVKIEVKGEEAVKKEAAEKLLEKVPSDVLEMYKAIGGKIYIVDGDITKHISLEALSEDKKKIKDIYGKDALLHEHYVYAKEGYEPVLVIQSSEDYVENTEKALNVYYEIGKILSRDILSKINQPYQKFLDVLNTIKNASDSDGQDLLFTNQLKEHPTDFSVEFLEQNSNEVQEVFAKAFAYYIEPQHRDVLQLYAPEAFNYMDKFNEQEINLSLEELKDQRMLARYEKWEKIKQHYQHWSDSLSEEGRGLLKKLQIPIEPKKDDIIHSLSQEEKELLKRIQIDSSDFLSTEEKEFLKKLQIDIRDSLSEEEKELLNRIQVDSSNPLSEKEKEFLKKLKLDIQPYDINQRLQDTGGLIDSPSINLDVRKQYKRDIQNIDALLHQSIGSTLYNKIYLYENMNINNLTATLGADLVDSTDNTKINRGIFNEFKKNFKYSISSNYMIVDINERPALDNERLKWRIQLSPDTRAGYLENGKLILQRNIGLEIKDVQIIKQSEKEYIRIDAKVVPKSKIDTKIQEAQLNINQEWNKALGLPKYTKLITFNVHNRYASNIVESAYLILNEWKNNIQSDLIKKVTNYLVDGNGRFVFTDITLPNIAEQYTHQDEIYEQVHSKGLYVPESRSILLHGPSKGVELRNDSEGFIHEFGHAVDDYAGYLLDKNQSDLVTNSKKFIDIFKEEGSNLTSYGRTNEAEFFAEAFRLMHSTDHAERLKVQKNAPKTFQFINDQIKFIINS
BoNT-A LC inh2 – BoNT/A light chain protease inhibitors, primary screen, biochemical, flow cytometry, MLPCN library; Botulinum neurotoxin type A light chain protease (Clostridium botulinum A str. ATCC 3502); multiplex microsphere protease substrate cleavage; inhibition, % at 10 µM; 360,000 tested, 0.17% active; further: plate controls were buffer without enzyme for full effect and enzyme alone for no effect
Autofluor counter – flagged as autofluorescent in microsphere protease counterscreen. compound autofluorescence counterscreen, microsphere flow cytometry; hits give high values. 360,000 tested, 3.1% active. fluorescence intensity (no concentration beside the values); in the data active means fluorescence intensity above about 16000; inconclusive means no clear call, values can overlap the other calls
BoNT-F LC inh – BoNT/F light chain protease inhibitors, primary screen, biochemical, flow cytometry, MLPCN library; Botulinum neurotoxin type F light chain protease (Clostridium botulinum); Multiplex microsphere protease cleavage assay; inhibition, % at 10 µM; 360,000 tested, 0.22% active; AID 588497, 2011; in the data active means inhibition above about 35%, passing the limit was not always enough; inconclusive means no clear call, values can overlap the other calls; further: plate controls were buffer without enzyme for full effect and enzyme alone for no effect
Active calls of the source: *. Unless noted, no stated cut-off is given here; in the data, active means inhibition above about 30%; inconclusive means no clear call, values can overlap the other calls; inactive means below that.

`CCOC(=O)CCc1c(C)nc2ncnn2c1C` gave Anthrax LF prot -1.5, BoNT-A LC inh2 inconclusive, Autofluor counter 23382* and BoNT-F LC inh -2.3.
For CCOC(=O)c1ccc(NC(=O)CN2C(=O)CSC2=O)cc1 the results were Anthrax LF prot 0.6, BoNT-A LC inh2 1.0, Autofluor counter 22745* and BoNT-F LC inh 0.9.
CCOC(=O)CSc1nnc(-c2cc(OC)c(OC)c(OC)c2)o1 was read as Anthrax LF prot -1.8, BoNT-A LC inh2 -2.4, Autofluor counter 4643 and BoNT-F LC inh -8.6.
Screening CCOc1ccc(OCCC(=O)OCC(=O)NC(C)c2ccccc2)cc1 (stereo not drawn) returned Anthrax LF prot 4.4, BoNT-A LC inh2 -0.8, Autofluor counter 5369 and BoNT-F LC inh -1.7.
CCCCn1nc(NC(=O)c2cccs2)c2cc3ccccc3nc21 was read as Anthrax LF prot 1.0, BoNT-A LC inh2 3.4, Autofluor counter 21346* and BoNT-F LC inh 4.3.
Fc1ccccc1COc1cccc(/C=N/n2cnnc2)c1 was read as Anthrax LF prot 0.3, BoNT-A LC inh2 -2.0, Autofluor counter 24150* and BoNT-F LC inh -6.6.
Screening CCOC(=O)C(Cc1c(F)cccc1F)(NC(C)=O)C(=O)OCC returned Anthrax LF prot -5.3, BoNT-A LC inh2 0.1, Autofluor counter 21936* and BoNT-F LC inh 1.1.
`FC(F)(F)c1cccc(Oc2ccc3c(C(F)(F)F)cc(C(F)(F)F)nc3n2)c1` gave Anthrax LF prot -1.7, BoNT-A LC inh2 inconclusive, Autofluor counter 21842* and BoNT-F LC inh 0.8.
Screening Cn1c(=O)cc(OCCCC(=O)Nc2cccc(Cl)c2)c2ccccc21 returned Anthrax LF prot -3.1, BoNT-A LC inh2 0.3, Autofluor counter 3113 and BoNT-F LC inh 0.7.
`COC(=O)C1=C(C)NC(=O)CC1c1ccc(F)c(Br)c1` (stereo not drawn) gave Anthrax LF prot -0.7, BoNT-A LC inh2 inconclusive, Autofluor counter 23452* and BoNT-F LC inh 0.8.
`COc1ccccc1C(=O)Nc1ccc(S(=O)(=O)N2CCCC2)cc1` gave Anthrax LF prot -3.6, BoNT-A LC inh2 inconclusive, Autofluor counter 16385* and BoNT-F LC inh -1.7.
`O=C(c1ccccc1)n1c2ccccc2c(=O)n1-c1ccccc1CCl` gave Anthrax LF prot 0.6, BoNT-A LC inh2 -0.9, Autofluor counter 5282 and BoNT-F LC inh -14.8.
Screening CC(C)OC(=O)CSc1nnc2n1C(C)(C)Cc1ccccc1-2 returned Anthrax LF prot -2.6, BoNT-A LC inh2 0.3, Autofluor counter 16487* and BoNT-F LC inh -0.6.
Screening CCOc1ccc(C2C3=C(CCCC3=O)Nc3nc(C(F)(F)F)nn32)cc1OC (stereo not drawn) returned Anthrax LF prot -4.9, BoNT-A LC inh2 0.7, Autofluor counter 2313 and BoNT-F LC inh -1.1.
Screening CCOC(=O)[C@]12CCCC=C1N(Cc1ccco1)C(=O)[C@H](CC(=O)N1CCOCC1)C2 returned Anthrax LF prot -8.7, BoNT-A LC inh2 -0.6, Autofluor counter 5928 and BoNT-F LC inh -0.1.
Screening CCNC(=O)C1CCCN(C(=O)c2ccccc2F)CC1 (stereo not drawn) returned Anthrax LF prot -4.1, BoNT-A LC inh2 0.0, Autofluor counter 3572 and BoNT-F LC inh -1.8.
Screening Cc1nc2nc(C)c(CCC(=O)NC(C)c3ccc4c(c3)OCCO4)c(C)n2n1 (stereo not drawn) returned Anthrax LF prot 1.9, BoNT-A LC inh2 0.5, Autofluor counter 3157 and BoNT-F LC inh -0.3.
Screening CCc1ccc(NC(=O)COC(=O)c2nc3nc(C)cc(C)n3n2)cc1 returned Anthrax LF prot -8.0, BoNT-A LC inh2 -0.7, Autofluor counter 3037 and BoNT-F LC inh -6.0.
Screening O=C(Nc1ccon1)c1cc2c(s1)CCCC2 returned Anthrax LF prot 1.0, BoNT-A LC inh2 inconclusive, Autofluor counter 22744* and BoNT-F LC inh 4.8.
`CN1C(=O)C2(Nc3ccccc3-c3nc4ccccc4n32)c2ccccc21` (stereo not drawn) gave Anthrax LF prot -4.8, BoNT-A LC inh2 -1.6, Autofluor counter 23406* and BoNT-F LC inh -2.1.
For Cc1ccc(COc2ccsc2-c2n[nH]c(=S)n2C)cc1 the results were Anthrax LF prot -2.3, BoNT-A LC inh2 2.0, Autofluor counter 22046* and BoNT-F LC inh 2.9.
`O=C(c1cccc(Cl)c1Cl)N1CCN(c2ccccn2)CC1` gave Anthrax LF prot -1.8, BoNT-A LC inh2 inconclusive, Autofluor counter 16331* and BoNT-F LC inh -0.6.
O=S1(=O)CC(N2CCN(Cc3ccccc3F)CC2)CN1Cc1cn(Cc2cccc(Cl)c2)nn1 (stereo not drawn) was read as Anthrax LF prot 3.2, BoNT-A LC inh2 0.5, Autofluor counter 4334 and BoNT-F LC inh 4.4.
Screening Cc1ccc(CNn2cnnc2SCc2ccc(F)cc2)cc1 returned Anthrax LF prot -2.9, BoNT-A LC inh2 -0.2, Autofluor counter 22609* and BoNT-F LC inh -0.7.
`COc1cc(NC(=O)c2cc(Cl)ccc2Cl)ccc1-c1cc2ccccc2oc1=O` gave Anthrax LF prot 0.3, BoNT-A LC inh2 3.0, Autofluor counter 22732* and BoNT-F LC inh 5.5.
`O=C(Nc1ccccc1)OC1CCS(=O)(=O)C1` (stereo not drawn) gave Anthrax LF prot -0.4, BoNT-A LC inh2 -1.1, Autofluor counter 9471 and BoNT-F LC inh -8.9.
For CCCCC1CC2=C(C(=O)OC(C)(C)O2)C(c2ccc3ccccc3c2)O1 (stereo not drawn) the results were Anthrax LF prot -0.6, BoNT-A LC inh2 -0.2, Autofluor counter 5480 and BoNT-F LC inh 2.9.
CCN1/C(=C\c2ccc3cc(C)ccc3[n+]2CC)Sc2cc(C)c(C)cc21 was read as Anthrax LF prot -64.0, BoNT-A LC inh2 42.0*, Autofluor counter 7412 and BoNT-F LC inh -81.9.
Screening CC(C(=O)N1CCC(C(N)=O)CC1)N(c1ccc(Oc2ccccc2)cc1)S(C)(=O)=O (stereo not drawn) returned Anthrax LF prot -0.4, BoNT-A LC inh2 1.0, Autofluor counter 20200* and BoNT-F LC inh 1.2.
For O=C(Nc1ccc2c(c1)OCO2)c1cccc(S(=O)(=O)N2CCOCC2)c1 the results were Anthrax LF prot -0.4, BoNT-A LC inh2 -0.5, Autofluor counter 4369 and BoNT-F LC inh 1.0.
Cc1ccc(S(=O)(=O)N2CCN(C(=O)CN3C(=O)CNC3=O)CC2)cc1 was read as Anthrax LF prot -5.1, BoNT-A LC inh2 0.8, Autofluor counter 7899 and BoNT-F LC inh 5.0.
`Cc1cc(NC(=O)c2cc(S(=O)(=O)N3CCCCC3)ccc2C)no1` gave Anthrax LF prot 6.4, BoNT-A LC inh2 0.0, Autofluor counter 3938 and BoNT-F LC inh 7.2.
`CC(=O)N1CCN(S(=O)(=O)c2cccc(C(=O)NNC(=O)Cn3nc(C)cc3C)c2)CC1` gave Anthrax LF prot 13.9, BoNT-A LC inh2 3.2, Autofluor counter 8403 and BoNT-F LC inh 8.8.
For CCOC(=O)Cn1nnc(-c2ccc(S(C)(=O)=O)cc2)n1 the results were Anthrax LF prot -1.5, BoNT-A LC inh2 -0.5, Autofluor counter 23651* and BoNT-F LC inh -2.1.
For COc1cc(-c2nnc(SCc3cc(=O)oc4cc(O)c(O)cc34)o2)cc(OC)c1OC the results were Anthrax LF prot -5.6, BoNT-A LC inh2 7.9, Autofluor counter 21137* and BoNT-F LC inh 6.5.
Screening O=C(NCCNC(=O)c1cc(Cl)ccc1Cl)c1ccco1 returned Anthrax LF prot 2.1, BoNT-A LC inh2 1.8, Autofluor counter 5643 and BoNT-F LC inh 0.6.
Screening COc1ccc(NC(=S)NNC(=O)OC(C)(C)C)cc1OC returned Anthrax LF prot -2.8, BoNT-A LC inh2 inconclusive, Autofluor counter 24133* and BoNT-F LC inh -3.8.

Screens from PubChem BioAssay.
